# Results taken from publication PMC7862700, “An all-to-all approach to the identification of sequence-specific readers for epigenetic DNA modifications on cytosine”.
# How the values were obtained:
# Assay in all cases: DAPPL (digital affinity profiling via proximity ligation, sequencing); 10 mM Tris-HCl pH 7.5, 50 mM NaCl, 1 mM DTT, 4% glycerol, room temperature, 30 min; GST-TFs on glutathione beads, 16-mer random dsDNA library, 0.1% formaldehyde crosslink after washing; high values mean tight binding
# FLI1 = molecular target: T1, FLI1 (Homo sapiens, UniProt Q01543 1-452); conditions: protein: recombinant; tags: N-terminal GST; dsDNA, one strand shown
# T1 sequence: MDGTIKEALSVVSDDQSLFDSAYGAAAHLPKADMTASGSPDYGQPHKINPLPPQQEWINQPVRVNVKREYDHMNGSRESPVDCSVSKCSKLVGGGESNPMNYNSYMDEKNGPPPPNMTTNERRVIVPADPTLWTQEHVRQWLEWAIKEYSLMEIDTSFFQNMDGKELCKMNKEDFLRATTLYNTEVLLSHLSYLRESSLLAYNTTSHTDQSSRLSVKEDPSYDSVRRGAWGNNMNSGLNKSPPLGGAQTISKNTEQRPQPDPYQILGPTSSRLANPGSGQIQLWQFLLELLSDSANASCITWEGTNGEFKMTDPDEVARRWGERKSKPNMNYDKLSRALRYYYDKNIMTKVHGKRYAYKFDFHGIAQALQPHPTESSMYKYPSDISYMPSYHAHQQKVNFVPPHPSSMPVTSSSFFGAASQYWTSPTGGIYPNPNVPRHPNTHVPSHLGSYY
# Outline: (§1)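 A tag-only sample was pooled with DNA-barcoded human transcription factors that had been expressed in yeast as GST fusions and captured on glutathione beads. The pools were incubated for 30 min at room temperature with 200 nmole of a random double-stranded 16-mer DNA library in Tris/NaCl/DTT/glycerol buffer, then washed, crosslinked with 0.1% formaldehyde, proximity-ligated (BsaI/T4 ligase, 1 h, 37 °C), PCR-amplified and sequenced on an Illumina NextSeq500. Binding signal is each hexamer's read frequency for a factor divided by its frequency for the tag-only sample.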
# ELK1 = molecular target: T2, ELK1 (Homo sapiens, UniProt P19419 1-428); conditions: protein: recombinant; tags: N-terminal GST; dsDNA, one strand shown
# T2 sequence: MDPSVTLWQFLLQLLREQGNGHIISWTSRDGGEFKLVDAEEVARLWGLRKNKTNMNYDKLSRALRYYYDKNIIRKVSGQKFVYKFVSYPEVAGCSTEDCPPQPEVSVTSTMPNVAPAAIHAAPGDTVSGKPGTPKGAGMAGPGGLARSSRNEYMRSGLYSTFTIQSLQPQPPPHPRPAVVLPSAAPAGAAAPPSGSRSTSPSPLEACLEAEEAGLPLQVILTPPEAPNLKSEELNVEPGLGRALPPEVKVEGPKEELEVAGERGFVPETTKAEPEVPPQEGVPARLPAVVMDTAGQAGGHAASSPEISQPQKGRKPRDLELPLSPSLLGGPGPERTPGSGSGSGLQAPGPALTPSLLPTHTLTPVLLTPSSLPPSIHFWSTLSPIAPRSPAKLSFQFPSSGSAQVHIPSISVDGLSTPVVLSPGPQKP
# Outline: as §1
# GABPA = molecular target: T3, GABPA (Homo sapiens, UniProt Q06546 1-454); conditions: protein: recombinant; tags: N-terminal GST; dsDNA, one strand shown
# T3 sequence: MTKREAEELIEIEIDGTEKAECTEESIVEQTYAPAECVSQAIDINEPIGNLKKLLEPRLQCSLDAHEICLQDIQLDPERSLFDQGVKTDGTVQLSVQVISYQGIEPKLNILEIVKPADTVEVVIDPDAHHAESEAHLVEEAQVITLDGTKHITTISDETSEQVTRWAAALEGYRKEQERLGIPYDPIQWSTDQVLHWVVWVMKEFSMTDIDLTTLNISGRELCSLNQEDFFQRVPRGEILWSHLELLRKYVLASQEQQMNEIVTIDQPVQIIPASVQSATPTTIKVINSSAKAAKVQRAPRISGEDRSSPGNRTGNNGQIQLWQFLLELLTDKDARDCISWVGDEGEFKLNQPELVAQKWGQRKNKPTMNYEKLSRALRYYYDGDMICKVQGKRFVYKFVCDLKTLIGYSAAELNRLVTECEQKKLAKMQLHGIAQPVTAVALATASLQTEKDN
# Outline: as §1
# ERG = molecular target: T4, ERG (Homo sapiens, UniProt P11308 1-479); conditions: protein: recombinant; tags: N-terminal GST; dsDNA, one strand shown
# T4 sequence: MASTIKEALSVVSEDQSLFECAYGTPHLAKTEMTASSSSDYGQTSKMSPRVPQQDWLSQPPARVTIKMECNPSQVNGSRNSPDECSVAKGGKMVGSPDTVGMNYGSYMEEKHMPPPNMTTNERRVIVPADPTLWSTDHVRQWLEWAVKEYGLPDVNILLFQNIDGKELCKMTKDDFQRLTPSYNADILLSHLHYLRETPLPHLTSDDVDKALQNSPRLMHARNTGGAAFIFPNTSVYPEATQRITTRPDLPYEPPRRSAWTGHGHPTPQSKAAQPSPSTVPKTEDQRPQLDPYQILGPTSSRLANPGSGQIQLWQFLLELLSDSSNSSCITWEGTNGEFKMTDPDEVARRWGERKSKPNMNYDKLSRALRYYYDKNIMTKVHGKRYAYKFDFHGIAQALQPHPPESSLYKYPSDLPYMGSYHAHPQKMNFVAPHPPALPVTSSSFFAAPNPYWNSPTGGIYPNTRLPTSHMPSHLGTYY
# Outline: as §1
# ELF1 = ELF1 (Homo sapiens, UniProt P32519 1-619); conditions: protein: recombinant; tags: N-terminal GST; dsDNA, one strand shown
# Outline: as §1
# EHF = molecular target: T5, EHF (Homo sapiens, UniProt Q9NZC4 1-300); conditions: protein: recombinant; tags: N-terminal GST; dsDNA, one strand shown
# T5 sequence: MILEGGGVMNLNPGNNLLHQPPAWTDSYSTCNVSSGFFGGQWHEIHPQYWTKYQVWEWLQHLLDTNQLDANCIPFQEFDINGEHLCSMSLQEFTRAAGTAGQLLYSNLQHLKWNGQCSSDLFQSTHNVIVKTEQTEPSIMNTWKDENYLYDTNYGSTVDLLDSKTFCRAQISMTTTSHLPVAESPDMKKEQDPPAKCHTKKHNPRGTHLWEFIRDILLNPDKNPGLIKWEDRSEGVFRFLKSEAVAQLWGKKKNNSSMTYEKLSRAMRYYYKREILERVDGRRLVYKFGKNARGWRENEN
# Outline: as §1
# SPI1 = SPI1 (Homo sapiens, UniProt P17947 1-270); conditions: protein: recombinant; tags: N-terminal GST; dsDNA, one strand shown
# Outline: as §1
# SPIB = SPIB (Homo sapiens, UniProt Q01892 1-262); conditions: protein: recombinant; tags: N-terminal GST; dsDNA, one strand shown
# Outline: as §1
# ELK3 = molecular target: T6, ELK3 (Homo sapiens, UniProt P41970 1-407); conditions: protein: recombinant; tags: N-terminal GST; dsDNA, one strand shown
# T6 sequence: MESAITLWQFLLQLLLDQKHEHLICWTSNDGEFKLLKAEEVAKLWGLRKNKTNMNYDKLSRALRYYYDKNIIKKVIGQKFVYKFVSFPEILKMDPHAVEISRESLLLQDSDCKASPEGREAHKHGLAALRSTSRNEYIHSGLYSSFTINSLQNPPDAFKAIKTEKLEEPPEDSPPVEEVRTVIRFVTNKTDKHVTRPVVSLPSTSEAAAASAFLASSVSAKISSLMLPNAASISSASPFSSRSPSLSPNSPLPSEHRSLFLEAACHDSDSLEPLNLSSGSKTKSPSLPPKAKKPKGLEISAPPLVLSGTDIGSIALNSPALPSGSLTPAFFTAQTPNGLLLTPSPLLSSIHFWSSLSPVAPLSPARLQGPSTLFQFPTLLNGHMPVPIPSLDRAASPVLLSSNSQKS
# Outline: as §1
# FEV = molecular target: T7, FEV (Homo sapiens, UniProt Q99581 1-238); conditions: protein: recombinant; tags: N-terminal GST; dsDNA, one strand shown
# T7 sequence: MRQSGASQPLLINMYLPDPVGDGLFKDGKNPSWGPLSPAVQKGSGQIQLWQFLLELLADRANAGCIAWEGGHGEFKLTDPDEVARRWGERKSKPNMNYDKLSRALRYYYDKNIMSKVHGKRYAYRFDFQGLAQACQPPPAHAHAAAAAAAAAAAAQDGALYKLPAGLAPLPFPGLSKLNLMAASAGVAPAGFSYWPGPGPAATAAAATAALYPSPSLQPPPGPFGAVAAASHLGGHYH
# Outline: as §1
# ETV5 = ETV5 (Homo sapiens, UniProt P41161 1-510); conditions: protein: recombinant; tags: N-terminal GST; dsDNA, one strand shown
# Outline: as §1
# HSF1 = HSF1 (Homo sapiens, UniProt Q00613 1-529); conditions: protein: recombinant; tags: N-terminal GST; chain copies: 3; dsDNA, one strand shown
# Outline: as §1
# SPIC = molecular target: T8, SPIC (Homo sapiens, UniProt Q8N5J4 1-248); conditions: protein: recombinant; tags: N-terminal GST; dsDNA, one strand shown
# T8 sequence: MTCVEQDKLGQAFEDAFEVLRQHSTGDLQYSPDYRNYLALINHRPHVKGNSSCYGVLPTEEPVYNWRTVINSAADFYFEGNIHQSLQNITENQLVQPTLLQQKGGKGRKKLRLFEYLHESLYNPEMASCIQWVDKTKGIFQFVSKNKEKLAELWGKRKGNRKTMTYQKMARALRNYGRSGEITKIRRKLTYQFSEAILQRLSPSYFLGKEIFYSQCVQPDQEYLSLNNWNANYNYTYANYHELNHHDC
# Outline: as §1
# ELF4 = ELF4 (Homo sapiens, UniProt Q99607 1-663); conditions: protein: recombinant; tags: N-terminal GST; dsDNA, one strand shown
# Outline: as §1
# ELK4 = molecular target: T9, ELK4 (Homo sapiens, UniProt P28324-2 1-405); conditions: protein: recombinant; tags: N-terminal GST; dsDNA, one strand shown
# T9 sequence: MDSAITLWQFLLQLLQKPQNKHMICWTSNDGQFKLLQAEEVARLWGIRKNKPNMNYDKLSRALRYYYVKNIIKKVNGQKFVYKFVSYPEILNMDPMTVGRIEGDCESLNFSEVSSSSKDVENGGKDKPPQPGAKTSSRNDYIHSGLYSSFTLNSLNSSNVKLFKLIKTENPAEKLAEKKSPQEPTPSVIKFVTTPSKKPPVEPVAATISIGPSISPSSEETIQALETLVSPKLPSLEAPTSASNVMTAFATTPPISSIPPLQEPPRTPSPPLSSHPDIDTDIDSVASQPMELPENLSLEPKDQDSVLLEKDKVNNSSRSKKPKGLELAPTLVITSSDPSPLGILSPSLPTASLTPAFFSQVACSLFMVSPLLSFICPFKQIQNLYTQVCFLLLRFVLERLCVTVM
# Outline: as §1
# ETV2 = molecular target: T10, ETV2 (Homo sapiens, UniProt O00321 1-342); conditions: protein: recombinant; tags: N-terminal GST; dsDNA, one strand shown
# T10 sequence: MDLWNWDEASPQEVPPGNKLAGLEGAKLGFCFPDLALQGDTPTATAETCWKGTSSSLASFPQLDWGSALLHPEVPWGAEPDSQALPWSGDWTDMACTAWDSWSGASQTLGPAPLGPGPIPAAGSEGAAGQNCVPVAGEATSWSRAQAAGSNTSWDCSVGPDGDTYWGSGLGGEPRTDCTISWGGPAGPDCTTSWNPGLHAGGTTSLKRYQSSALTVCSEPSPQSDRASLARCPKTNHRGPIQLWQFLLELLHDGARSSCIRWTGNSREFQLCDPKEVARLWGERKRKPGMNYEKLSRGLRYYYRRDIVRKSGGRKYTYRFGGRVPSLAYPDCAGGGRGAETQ
# Outline: as §1
# ELF3 = molecular target: T11, ELF3 (Homo sapiens, UniProt P78545 1-371); conditions: protein: recombinant; tags: N-terminal GST; dsDNA, one strand shown
# T11 sequence: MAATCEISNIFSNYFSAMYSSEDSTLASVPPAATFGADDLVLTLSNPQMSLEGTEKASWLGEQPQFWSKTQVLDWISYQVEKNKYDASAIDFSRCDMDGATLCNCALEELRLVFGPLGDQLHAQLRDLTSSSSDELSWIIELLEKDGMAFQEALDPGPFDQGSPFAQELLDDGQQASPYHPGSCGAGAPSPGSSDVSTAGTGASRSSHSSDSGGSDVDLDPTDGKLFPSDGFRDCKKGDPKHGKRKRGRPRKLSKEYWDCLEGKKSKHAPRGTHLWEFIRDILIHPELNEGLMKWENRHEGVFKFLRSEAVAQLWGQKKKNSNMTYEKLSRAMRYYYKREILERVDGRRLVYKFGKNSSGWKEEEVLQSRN
# Outline: as §1
# CRX = CRX (Homo sapiens, UniProt O43186 1-299); conditions: protein: recombinant; tags: N-terminal GST; dsDNA, one strand shown
# Outline: as §1
# ETV1 = ETV1 (Homo sapiens, UniProt P50549 1-477); conditions: protein: recombinant; tags: N-terminal GST; dsDNA, one strand shown
# Outline: as §1
# Chain of ELF4 (Q99607 whole entry): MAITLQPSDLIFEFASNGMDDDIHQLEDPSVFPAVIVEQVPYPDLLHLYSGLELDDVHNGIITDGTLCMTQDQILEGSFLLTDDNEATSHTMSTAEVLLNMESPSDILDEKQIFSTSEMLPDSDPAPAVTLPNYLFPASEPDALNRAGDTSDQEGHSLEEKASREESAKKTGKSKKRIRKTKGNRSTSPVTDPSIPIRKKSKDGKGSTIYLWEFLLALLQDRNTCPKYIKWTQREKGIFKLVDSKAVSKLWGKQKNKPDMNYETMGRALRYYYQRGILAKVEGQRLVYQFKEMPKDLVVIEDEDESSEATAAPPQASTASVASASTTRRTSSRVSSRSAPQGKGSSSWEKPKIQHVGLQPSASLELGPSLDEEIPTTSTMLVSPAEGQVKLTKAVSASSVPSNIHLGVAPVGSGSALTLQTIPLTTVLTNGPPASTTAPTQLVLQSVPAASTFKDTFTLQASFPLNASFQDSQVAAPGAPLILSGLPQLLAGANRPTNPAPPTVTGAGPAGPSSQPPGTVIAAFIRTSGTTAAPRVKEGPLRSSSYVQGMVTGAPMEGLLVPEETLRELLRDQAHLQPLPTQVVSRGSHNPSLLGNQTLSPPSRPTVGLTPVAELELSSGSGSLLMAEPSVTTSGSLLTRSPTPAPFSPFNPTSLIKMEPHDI
# Chain of SPIB (Q01892 whole entry): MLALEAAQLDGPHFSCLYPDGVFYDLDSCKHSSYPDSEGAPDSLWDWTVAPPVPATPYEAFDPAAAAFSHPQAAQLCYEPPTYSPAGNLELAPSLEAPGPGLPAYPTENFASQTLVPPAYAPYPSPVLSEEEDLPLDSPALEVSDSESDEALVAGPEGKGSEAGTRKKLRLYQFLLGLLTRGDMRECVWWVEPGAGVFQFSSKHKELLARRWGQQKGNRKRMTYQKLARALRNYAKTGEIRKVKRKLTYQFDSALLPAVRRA
# Chain of ETV5 (P41161 whole entry): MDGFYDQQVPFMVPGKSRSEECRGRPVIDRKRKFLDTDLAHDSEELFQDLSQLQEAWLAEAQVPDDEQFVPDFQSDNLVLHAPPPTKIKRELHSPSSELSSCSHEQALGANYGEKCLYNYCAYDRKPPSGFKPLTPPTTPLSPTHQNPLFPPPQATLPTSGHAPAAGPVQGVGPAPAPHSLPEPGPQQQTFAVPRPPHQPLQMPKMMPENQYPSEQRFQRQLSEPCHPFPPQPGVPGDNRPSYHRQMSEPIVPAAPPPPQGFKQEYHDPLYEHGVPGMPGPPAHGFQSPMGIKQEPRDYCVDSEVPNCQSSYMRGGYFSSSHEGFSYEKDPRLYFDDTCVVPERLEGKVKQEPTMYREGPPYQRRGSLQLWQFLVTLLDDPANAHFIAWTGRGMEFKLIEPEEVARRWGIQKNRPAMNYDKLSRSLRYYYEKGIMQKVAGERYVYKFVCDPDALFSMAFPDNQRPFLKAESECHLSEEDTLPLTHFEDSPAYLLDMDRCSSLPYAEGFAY
# Chain of CRX (O43186 whole entry): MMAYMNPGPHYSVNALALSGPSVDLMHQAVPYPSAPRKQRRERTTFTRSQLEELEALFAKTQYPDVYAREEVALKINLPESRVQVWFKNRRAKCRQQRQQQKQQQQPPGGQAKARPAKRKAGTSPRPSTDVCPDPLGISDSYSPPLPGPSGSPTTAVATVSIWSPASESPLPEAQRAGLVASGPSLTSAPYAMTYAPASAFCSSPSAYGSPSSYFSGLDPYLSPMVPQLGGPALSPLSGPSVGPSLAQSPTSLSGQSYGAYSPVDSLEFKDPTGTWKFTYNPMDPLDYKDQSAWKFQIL
# Chain of HSF1 (Q00613 whole entry): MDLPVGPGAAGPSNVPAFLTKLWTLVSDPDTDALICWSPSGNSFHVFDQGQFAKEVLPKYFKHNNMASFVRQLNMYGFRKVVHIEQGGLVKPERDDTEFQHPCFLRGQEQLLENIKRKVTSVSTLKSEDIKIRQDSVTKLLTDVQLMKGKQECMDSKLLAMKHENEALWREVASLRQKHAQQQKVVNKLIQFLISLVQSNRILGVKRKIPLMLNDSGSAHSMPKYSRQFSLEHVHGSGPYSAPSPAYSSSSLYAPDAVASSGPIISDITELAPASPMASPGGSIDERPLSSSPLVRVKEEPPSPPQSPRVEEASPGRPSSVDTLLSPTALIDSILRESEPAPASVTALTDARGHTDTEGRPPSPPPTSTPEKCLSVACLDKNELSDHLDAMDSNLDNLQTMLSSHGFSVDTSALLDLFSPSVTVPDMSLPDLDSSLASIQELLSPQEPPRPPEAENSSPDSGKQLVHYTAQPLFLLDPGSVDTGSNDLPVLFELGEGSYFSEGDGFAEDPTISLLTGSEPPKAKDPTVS
# Chain of ETV1 (P50549 whole entry): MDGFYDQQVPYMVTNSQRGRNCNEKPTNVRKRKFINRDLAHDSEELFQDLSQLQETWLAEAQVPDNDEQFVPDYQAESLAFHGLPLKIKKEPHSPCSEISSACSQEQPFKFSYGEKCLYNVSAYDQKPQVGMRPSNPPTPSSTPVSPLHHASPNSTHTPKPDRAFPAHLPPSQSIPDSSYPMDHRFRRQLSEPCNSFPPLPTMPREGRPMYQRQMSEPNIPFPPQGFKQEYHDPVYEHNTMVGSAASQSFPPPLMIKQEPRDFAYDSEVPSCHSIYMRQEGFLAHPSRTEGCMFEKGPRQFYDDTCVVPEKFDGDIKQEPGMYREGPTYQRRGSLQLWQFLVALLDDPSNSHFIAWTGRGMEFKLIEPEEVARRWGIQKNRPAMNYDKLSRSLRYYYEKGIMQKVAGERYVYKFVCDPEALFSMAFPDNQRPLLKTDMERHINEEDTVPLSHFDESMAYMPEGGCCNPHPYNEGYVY
# Chain of ELF1 (P32519 whole entry): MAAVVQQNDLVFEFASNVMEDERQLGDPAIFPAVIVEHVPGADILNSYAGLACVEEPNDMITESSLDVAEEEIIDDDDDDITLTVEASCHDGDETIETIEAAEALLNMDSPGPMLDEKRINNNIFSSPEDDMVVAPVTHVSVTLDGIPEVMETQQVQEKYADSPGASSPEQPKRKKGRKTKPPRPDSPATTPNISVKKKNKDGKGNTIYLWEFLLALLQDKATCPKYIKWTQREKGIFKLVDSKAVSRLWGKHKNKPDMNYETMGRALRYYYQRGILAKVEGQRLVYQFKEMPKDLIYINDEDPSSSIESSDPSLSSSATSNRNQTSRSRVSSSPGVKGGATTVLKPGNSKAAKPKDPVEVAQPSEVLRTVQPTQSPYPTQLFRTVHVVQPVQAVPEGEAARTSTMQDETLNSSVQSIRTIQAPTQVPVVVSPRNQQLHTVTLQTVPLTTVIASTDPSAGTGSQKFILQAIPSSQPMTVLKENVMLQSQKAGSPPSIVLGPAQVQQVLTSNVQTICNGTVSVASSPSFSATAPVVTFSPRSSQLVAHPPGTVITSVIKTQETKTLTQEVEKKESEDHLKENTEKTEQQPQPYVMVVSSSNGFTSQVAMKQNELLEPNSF
sequence,measurement,setting,value
TATGGG,binding signal,FLI1,"1.23 fold enrichment (6-mer frequency, TF over GST control)"
same,binding signal,ELK1,"1.06 fold enrichment (6-mer frequency, TF over GST control)"
same,binding signal,GABPA,"1.25 fold enrichment (6-mer frequency, TF over GST control)"
same,binding signal,ERG,"1.15 fold enrichment (6-mer frequency, TF over GST control)"
same,binding signal,ELF1,"1.16 fold enrichment (6-mer frequency, TF over GST control)"
same,binding signal,EHF,"1.37 fold enrichment (6-mer frequency, TF over GST control)"
same,binding signal,SPI1,"1.21 fold enrichment (6-mer frequency, TF over GST control)"
same,binding signal,SPIB,"1.27 fold enrichment (6-mer frequency, TF over GST control)"
same,binding signal,ELK3,"1.18 fold enrichment (6-mer frequency, TF over GST control)"
same,binding signal,FEV,"1.13 fold enrichment (6-mer frequency, TF over GST control)"
same,binding signal,ETV5,"1.18 fold enrichment (6-mer frequency, TF over GST control)"
same,binding signal,HSF1,"1.1 fold enrichment (6-mer frequency, TF over GST control)"
same,binding signal,SPIC,"1.32 fold enrichment (6-mer frequency, TF over GST control)"
same,binding signal,ELF4,"1.18 fold enrichment (6-mer frequency, TF over GST control)"
same,binding signal,ELK4,"1.14 fold enrichment (6-mer frequency, TF over GST control)"
same,binding signal,ETV2,"1.11 fold enrichment (6-mer frequency, TF over GST control)"
same,binding signal,ELF3,"1.18 fold enrichment (6-mer frequency, TF over GST control)"
same,binding signal,CRX,"1.36 fold enrichment (6-mer frequency, TF over GST control)"
same,binding signal,ETV1,"1.2 fold enrichment (6-mer frequency, TF over GST control)"
